Among the data in ChEMBL document CHEMBL4513216, “Probing the Open Global Health Chemical Diversity Library for Multistage-Active Starting Points for Next-Generation Antimalarials” (ACS Infect Dis, 2020) are INHIBITION values, retold here.

Hit rate of the full screen: of about 69,000 compounds, about 8,600 (12%) showed an effect of 50% or more. Many of the other results were omitted from the sample, so strong results are more common in it than they were.

In the test the test system is Plasmodium berghei. The experiment in a line: Screen against P. berghei liver stage (PbLuc), transformed with Luciferase, at 10uM. The class given is functional, HepG2. The settings on record: tested at 10 uM.
As to `Cc1cccc(CN2C[C@@H]3OCCN(c4cnccn4)[C@@H]3C2)n1`, the INHIBITION amounted to -18.5%.
Consider `COC[C@]1(O)CCN(C(=O)c2cccc(CN(C)C)c2)CC1(C)C`, for which the INHIBITION was found to be 54.7%.
`CCN1CC(O)CN(C(=O)c2cccc(C(F)(F)F)c2)CC1=O` (stereo not given): the INHIBITION amounted to 5.58%.
The same measure for `NC(=O)C1CCN(CC(=O)NCCn2cc(Cl)cn2)CC1`: 45.2%; for `COc1ccccc1NC(=O)NCC(O)c1ccc(F)cc1F` (stereo not given): 12.7%; for `CCc1nc(CNC(C)(CO)C2CCCCC2)no1` (stereo not given): 37.4%.
Take `COc1ncccc1CNC(=O)C1CC(=O)N(C)C1` (stereo not given): the INHIBITION is listed as 10.6%.
The same measure for `c1ccc(-n2nc(CNC3CCc4ncnn4C3)c3c2CCC3)cc1` (stereo not given): 33.25%; for `CC1=N[C@@]2(CC[C@@H]3CN(Cc4ccccc4F)C[C@@H]32)C(=O)N1CC1CC1`: 20.1%.
Regarding `CC[C@@H]1N(Cc2cc(OC)cc(OC)c2)CCC[C@]12CCC(=O)N2C`, the INHIBITION came out at -54.1%.
Turning to `COc1cc(-c2cc(C3CCOC3)c(C#N)c(N)n2)ccc1O` (stereo not given), the INHIBITION is listed as 53%.
The same measure for `CCC(C)N(C)S(=O)(=O)c1ccc(CCNC(C)=O)s1` (stereo not given): 13.7%; for `CS(=O)(=O)c1cncnc1C1CCCN(C(=O)Nc2ccc(F)cc2)C1` (stereo not given): -18.555%.
The result for `CCOCC(O)CN1CCN(C(=O)Cc2cccc(C)c2)CC1` (stereo not given) reads -52.95%; that for `COc1ccc(-c2nnc(CNCCn3cc(C)cn3)o2)cc1`, 5.7%.
The same measure for `Cc1nc(CN(C)C2CCN(Cc3cccc(F)c3)C2)no1` (stereo not given): 17.5%; for `N#Cc1ccc(C(=O)N2CCC(c3ncc[nH]3)CC2)cn1`: 51.2%.
Regarding `Cc1nc2c(C)cccc2cc1C(=O)N1CCC2(CCN(C)CC2)C1`, the INHIBITION was -17.7%.
In the case of `CCCS(=O)(=O)N1CCCC(CCC(=O)N(C)CCc2ccccn2)C1` (stereo not given), the INHIBITION amounted to 27.6%.
The result for `CCC(O)CN1CCN(C(=O)c2cnn(-c3ccccc3F)c2)CC1` (stereo not given) reads -1.37%; that for `COCC(=O)N1CCCC1c1cccc(C)c1C` (stereo not given), 17.1%; that for `CC[C@@H](C)[C@@H](N)C(=O)Nc1cccc(-c2cnc(N(C)C)nc2)c1`, 76.8%.
In the case of `O=C(O)c1ccccc1-c1ccc(CN2CCC(CO)C2)cn1` (stereo not given), the INHIBITION was 33.2%.
The result for `Cc1ccc(N2CCO[C@H]3CN(Cc4ccccn4)C[C@H]32)nn1` reads 50.9%.
`COc1cccc(CNc2cc(N3CCCC3CO)ncn2)n1` (stereo not given): the INHIBITION was -14.6%.
The same measure for `CN1C(=O)Cc2cc(-c3csc(CCN4CCOC4=O)n3)ccc21`: 19.2%.
Turning to `CSCC(=O)N1CCc2c(cnc(C)c2-c2noc(-c3ccco3)n2)C1`, the INHIBITION worked out at 33%.
The same measure for `O=c1cc(-c2ccc(F)cc2)nc2n1CCCCC2`: 7.25%; for `COCCNC(=O)[C@H]1CN(Cc2nccs2)C[C@H]2OCC[C@@H]12`: -3.19%.
The same measure for `O=C(N1CCOCC1)N1CCC(Nc2ccncn2)CC1`: 29.4%; for `CC(C)n1nc(CNc2ncccn2)c2c1CN(C)CC2`: -3.77%; for `COc1ccc(C)cc1CC(=O)NC(CC(=O)O)c1ccc(F)cc1` (stereo not given): 58.3%.
The same measure for `CS(=O)(=O)c1ccc(C(=O)NCCNc2ncccn2)cc1`: -5.07%.
As for `CCOc1ccc2[nH]c(=O)c(CN3CCN(S(N)(=O)=O)CC3)cc2c1`, the INHIBITION came out at 94.3%.
The result for `CC(C)C[C@@H](C(N)=O)n1cc(-c2cncnc2)nn1` reads 12.8%; that for `COc1cc(OC)c(C2Nc3cc(Cl)ccc3C3=NCCN32)cc1OC` (stereo not given), 73.9%; that for `Cc1ccc(C)c(OC2CCN(C(=O)NCC(=O)N3CCCC3)CC2)c1`, -29.5%.
Consider `O=C(NCc1ccccn1)[C@@H]1CC[C@@H]2[C@@H](CCN2c2ncc(F)cn2)O1`, for which the INHIBITION is listed as 40.4%.
The same measure for `Cc1ccc(C2CCCN(S(=O)(=O)N3CCOCC3)C2)nc1` (stereo not given): 19.85%; for `Cc1nc(C2CCCN2CCCc2nc3ccccc3o2)no1` (stereo not given): 21.6%.
With `CC(Cn1ccnc1)NC(=O)C1(c2cccc(Cl)c2)CC1` (stereo not given), the INHIBITION is given as 19.4%.
The result for `Cc1nc2cc(O)nn2c(C)c1CCC(=O)N(C)Cc1ccccc1` reads -24.8%; that for `Cc1nn(C)c(C)c1C1COCCN1c1ncnc2c(C)cccc12` (stereo not given), 28.6%.
The result for `Cn1c(CN2CCCc3cc(F)cc(F)c32)cc(=O)n(C)c1=O` reads 12.8%; that for `CC(=O)N1CCC2(CC1)CN(C(=O)[C@@H]1CSCN1)c1ccc(Cl)cc12`, 30.5%; that for `CCC1CN(CC(=O)N2CCN(C(C)=O)CC2)CCN1CCOC` (stereo not given), 4.52%.
The same measure for `N#CC1CCCN(C(=O)Cn2ncc(N3CCCC3)cc2=O)C1` (stereo not given): 44.9%; for `CC(C)n1nc(Cn2cccn2)c2c1CN(C1CCOC1)C2` (stereo not given): -12.1%.
Consider `CC(CNC(=O)c1ccc(Cl)cc1I)N1CCCC1` (stereo not given), for which the INHIBITION came out at 17.4%.
The same measure for `COCCN1C(=O)CC[C@@H]2[C@H]1CCN2Cc1cccc(C#N)c1`: 27.6%; for `Cc1csc2c(N3CCNC(C(=O)N4CCCC4)C3)ncnc12` (stereo not given): -10.1%; for `CC(C)[C@@H]1CN(c2ncc(F)cn2)C[C@H]1NC(=O)N(C)C`: 23.4%.
For `COCCN1CCc2cc(C(=O)NC(C)C)c(NCC(C)C)nc2CC1`, the INHIBITION is recorded as 74.9%.
The same measure for `Cc1cnc(C)c(N2CCCC(CO)(Cc3ccccc3C)C2)n1` (stereo not given): 68.4%.
Consider `COCCc1nnc(NC(=O)Cc2ccccc2Cl)o1`, for which the INHIBITION is listed as 35.1%.
The result for `CCOC(=O)CNC(=O)c1cc2n(n1)CCCO2` reads -0.996%.
The same measure for `OCc1csc(N2CCN(Cc3cccc(F)c3)CC2)n1`: 28.7%.
The result for `COc1ccc(CC(=O)N2CCCC(Cn3cc(CN)nn3)C2)cc1` (stereo not given) reads 12.7%; that for `CCCn1nc2c(cc1=O)CN(Cc1nc(-c3ccoc3)no1)CC2`, 61.1%; that for `CCC(C)CNc1ccc2oc(COC)nc2c1` (stereo not given), -23.2%.
Take `Cc1cccc(C(=O)Nc2c(C(=O)N(C)C)nn(C)c2C)c1`: the INHIBITION is reported as 35%.
The same measure for `Cc1nc2c(c(C)c1CC(=O)NCc1ccc(F)cc1)c(=O)[nH]n2C`: -12.1%; for `COCC(=O)N1CCC(=O)N(C2CCCC2)Cc2ccccc21`: -20.1%; for `O=C(O)c1ccccc1-n1cc(CN2CCC(c3cc[nH]n3)C2)cn1` (stereo not given): 22.17%.
The same measure for `CC(=O)N1CCC2(CC1)CC(NS(C)(=O)=O)c1ccccc1O2` (stereo not given): 25.9%; for `Cc1ccc(C(=O)N2CCC3(CC2)COC(COc2cccnc2)C3)o1` (stereo not given): 3.69%.
Regarding `CC(C)N(C)Cc1cnc2n1CCN(C(=O)NC1CCCC1)C2`, the INHIBITION is listed as 34.1%.
The same measure for `Cc1ccc(CN(C)C(=O)C(C)n2ccnc2C(C)C)o1` (stereo not given): 33%; for `Cc1c(Br)cnn1CC(=O)Nc1ccon1`: 34.2%.
The result for `O=C(c1ccc(N2CCOCC2)nc1)N1CCCC(n2cccn2)C1` (stereo not given) reads 31.3%; that for `CC(C)c1noc(C(C)N2CCN(Cc3nnc(C4CC4)o3)CC2)n1` (stereo not given), 0.914%; that for `CCc1ccc(C2NCCc3cc4c(cc32)OCCO4)cc1` (stereo not given), 51.5%.
As for `Cc1nn(C)c(C)c1OCC(=O)NCc1cccc(CO)c1`, the INHIBITION is given as -8.92%.
`CN(C)C(=O)c1ccc(C2CCCNC2)nc1` (stereo not given): the INHIBITION stood at 12.3%.
For `COc1cccn(CC(=O)N2CCCC3(CCCCC3)C2)c1=O`, the INHIBITION came to -17.7%.
In the case of `Cn1cc([C@@H]2CN(S(=O)(=O)c3cccnc3)C[C@H]2N)c2ccncc21`, the INHIBITION is recorded as -30.435%.
The same measure for `Cc1cc(C)n(CC2CCCN2C(=O)c2cccc3c2OCO3)n1` (stereo not given): 25.15%; for `Cc1cc(NC(=O)C(c2cccc(F)c2)N2CCOCC2)ccn1` (stereo not given): 41.1%; for `Cc1cc(CN2CCC(C(=O)O)(n3ccc(-c4ccco4)n3)CC2)on1`: 1.48%.
Consider `O=C(c1cc(-c2ccccc2)nc2onc(C3CC3)c12)N1CC[C@H](O)C1`, for which the INHIBITION worked out at 73%.
The result for `O=C1CCC2(CCCN(c3ncc(F)cn3)CC2)N1CC1CC1` (stereo not given) reads -57.6%; that for `CCc1ccc(C(=O)NC2CCN(c3ccn(C)n3)C2)o1` (stereo not given), 62.4%; that for `O=C(CCN1CCC(C(=O)c2cc(F)ccc2F)CC1)NC1CCCC1`, 36.2%.
The result for `Cc1ccccc1C(=O)N1C[C@@H]2OCCN(c3ncccn3)[C@@H]2C1` reads -2.35%.
For the molecule `O=C(C1CC1)N1CCCCCC1C1CCN(c2ncccn2)CC1` (stereo not given), the INHIBITION was 22.3%.
With `CC(C)N1CCC2(CC1)NC(=O)c1cc(Br)ccc1-n1nnnc12`, the INHIBITION turned out to be 58.2%.
The same measure for `Fc1ccc2c(C3=CCN(Cc4nnc(C5CCC5)o4)CC3)c[nH]c2c1`: 34.6%; for `Cc1ccc(N2C[C@@H]3CN(C(=O)c4ccccc4)CCO[C@@H]3C2)nn1`: 51.2%.
Consider `COCC1CC2(CCN(c3ccccn3)CC2)CN1C(C)C` (stereo not given), for which the INHIBITION is 64.7%.
The result for `Cc1ccc(NC2CCN(C(=O)c3ccc(F)cc3Cl)CC2)nn1` reads 56.4%.
`Cc1csc([C@@H]2C[C@@H]3CCN(C(=O)c4cc(C)on4)C[C@H]3O2)n1`: the INHIBITION was 5.53%.
Turning to `NCc1cccc(NC(=O)CCN2CCOCC2)c1`, the INHIBITION is -5.1%.
`Cc1ccc(-c2nc(CC3CCN(C)CC3)no2)cc1N1CCNC1=O`: the INHIBITION turned out to be 14.1%.
Regarding `Cc1ccnc(C2(C)CCCN2S(=O)(=O)c2c(C)noc2C)n1` (stereo not given), the INHIBITION is recorded as 0.705%.
The result for `COCCN1C[C@@H]2CN(Cc3ccoc3)CCC[C@]2(C(=O)O)C1` reads -9.02%.
Consider `COc1cccc(N2CCN(CCC(=O)NC3CCCC3)CC2)c1`, for which the INHIBITION is 24.5%.
The same measure for `NC(=O)CC1CCN(C(=O)NCc2ccccc2-n2cccn2)CC1`: 56.3%; for `CN(Cc1ccco1)C(=O)c1ccc(=O)n(C)c1`: 55.4%.
The same measure for `CN1CCN(C[C@H]2OC[C@@H]3CCN(Cc4ccsc4)C[C@@H]32)CC1`: 22.4%.
The result for `CCc1onc(C)c1C(=O)N1CCN(c2ncc3c(n2)CCOC3)CC1` reads 17.05%; that for `Cc1cc(=O)n(C)cc1NC(=O)Cc1cc(F)ccc1F`, 56.5%; that for `Cc1nn(C2CCS(=O)(=O)C2)c(O)c1Cc1cccc(Cl)c1` (stereo not given), 28.5%.
Consider `CCN(C(=O)C(C)C)C(c1cccnc1)c1ccc2c(c1)CCO2` (stereo not given), for which the INHIBITION was 3.87%.
The same measure for `O=C(O)c1cc(S(=O)(=O)Nc2ccccc2)cc2c1OCCO2`: 31.8%; for `CCN1C(=O)CCC12CCC(NC(=O)c1cc(C)on1)CC2` (stereo not given): -45.5%; for `Cn1cccc1C(=O)N1C[C@@H]2C[C@@H](c3nc(C4CC4)cs3)O[C@@H]2C1`: -5.08%.
Turning to `Cc1nc(C(=O)N2CCc3[nH]nc(Nc4ccccc4)c3C2)co1`, the INHIBITION stood at 10.9875%.
With `OC1CN(c2nc3c(C(F)(F)F)cccc3s2)C1`, the INHIBITION was -40%.
Regarding `CCn1cc(CN(C)S(=O)(=O)N2CCCC2c2ccco2)cn1` (stereo not given), the INHIBITION was 32%.
The same measure for `O=C(O)CCn1nc(C(F)(F)F)c(Cl)c1C1CC1`: 31.7%.
